Sampled rows, rich in hits. Any-hit rate of the full collection: about 6.9%.
VDR inh: Inhibitors of the vitamin D receptor (VDR): qHTS; Vitamin D3 receptor (Homo sapiens), P11473; AID 504847, 2011; 0.93% of 400,000 active; Potency, µM, for inactives: max response, negative = inhibition, actives largely listed as inhibitors; VDR-SRC2-3 peptide fluorescence polarization, 2 h; further: potency means the concentration at half of the fitted maximal effect; on the % scale 0 is the no-effect control and ±100 the full control effect
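FP read-out; VDR + SRC2-3 coactivator peptide; 23 nl compound by pintool; 2 h RT incubation; reagents held at 4 deg C, protected from light.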
L3MBTL1 inh: qHTS Assay for the Inhibitors of L3MBTL1; AID 485360, 2010; Potency, µM (titrated, usually from 57.1 µM), without a hit: top-dose activity, negative = inhibition, most hits filed as inhibitors; AlphaScreen L3MBTL1–H3K9me1 peptide binding; 0.66% of 230,000 active; further: potency means the concentration at half of the fitted maximal effect; on the % scale 0 is the no-effect control and ±100 the full control effect; nearly all actives have a fitted effect of over 60% in size
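AlphaScreen assay: L3MBTL1 (50 nM final) was preincubated 30 min at room temperature with biotinylated H3(1-15)K9me1 peptide (75 nM final), then 30 min with library compounds; streptavidin donor and nickel chelate acceptor beads (10 ug/mL final) added, 30 min dark.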
PLK1 PBD inh: qHTS for Inhibitors of PLK1-PDB (polo-like kinase 1 - polo-box domain): Primary Screen; Potency, µM, inactives show max response, negative = inhibition, hits mostly inhibitors; Plk1 PBD binding of FITC phosphopeptide, fluorescence polarization; Serine/threonine-protein kinase PLK1 (Homo sapiens), P53350; 2.8% of 360,000 active; further: potency means the concentration at half of the fitted maximal effect; series mostly up to about 57 µM; on the % scale 0 is the no-effect control and ±100 the full control effect; nearly all actives have a fitted effect of over 65% in size
Target sequence (P53350 whole entry, looked up, the tested form may be a part): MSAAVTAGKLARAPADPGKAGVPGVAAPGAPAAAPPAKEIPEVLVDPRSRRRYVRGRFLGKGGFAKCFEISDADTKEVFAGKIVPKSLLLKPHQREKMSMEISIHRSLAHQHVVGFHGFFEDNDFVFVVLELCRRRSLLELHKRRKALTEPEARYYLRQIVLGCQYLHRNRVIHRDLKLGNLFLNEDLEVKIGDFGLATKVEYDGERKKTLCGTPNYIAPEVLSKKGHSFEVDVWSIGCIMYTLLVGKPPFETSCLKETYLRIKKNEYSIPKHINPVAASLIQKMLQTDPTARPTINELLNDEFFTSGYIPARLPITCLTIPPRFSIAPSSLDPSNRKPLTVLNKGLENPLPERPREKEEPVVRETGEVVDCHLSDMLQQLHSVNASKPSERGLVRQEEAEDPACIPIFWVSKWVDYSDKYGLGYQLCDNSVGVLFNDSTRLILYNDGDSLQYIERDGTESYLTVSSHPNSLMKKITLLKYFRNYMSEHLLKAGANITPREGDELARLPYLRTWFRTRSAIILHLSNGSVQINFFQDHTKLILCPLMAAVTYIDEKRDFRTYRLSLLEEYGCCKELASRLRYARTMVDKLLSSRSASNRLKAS
HP1b chromo inh: HTS for Inhibitors of HP1-beta Chromodomain Interactions with Methylated Histone Tails. Chromobox protein homolog 1 (Homo sapiens), P83916. AlphaScreen HP1-beta / biotin-H3K9me3 peptide binding. Potency, µM (series often up to 114 µM), without a hit: at the top dose activity change, negative = inhibition, usual class: inhibitors. 0.56% of 390,000 active. AID 540317, 2011; further: potency means the concentration at half of the fitted maximal effect; nearly all actives have a fitted effect of over 70% in size
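HP1-beta protein (50 nM final) preincubated 30 min at room temperature with biotinylated H3(1-18)K9me3 peptide (50 nM) in PBS pH 7.4, 0.01% Tween-20, then compound added for 30 min. AlphaScreen streptavidin donor/nickel chelate acceptor beads (10 ug/mL final), 30 min dark, luminescence read.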
BAZ2B block: qHTS Assay for Inhibitors of BAZ2B | Bromodomain adjacent to zinc finger domain protein 2B (Homo sapiens), Q9UIF8 | AlphaScreen BAZ2B-H3K14Ac peptide displacement | Potency, µM (doses to about 114 µM), without a hit: top-dose activity change, negative = inhibition, actives largely listed as inhibitors | 4.4% of 360,000 active; further: potency means the concentration at half of the fitted maximal effect; on the % scale 0 is the no-effect control and ±100 the full control effect; nearly all actives have a fitted effect of over 60% in size
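BAZ2B (50 nM) with biotin-H3(5-23)K14Ac peptide (50 nM) in PBS pH 7.4, 0.01% Tween-20, preformed 30 min, then compound 30 min at room temperature; top concentration 110uM. AlphaScreen streptavidin donor/nickel chelate acceptor beads (10 ug/mL final), 20 min dark, signal read.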
JMJD2A Tudor inh: qHTS Assay for Inhibitors of JMJD2A-Tudor Domain; AlphaScreen JMJD2A-Tudor / H3K4me3 peptide binding; Potency, µM (series often up to 114 µM), without a hit: top-dose activity change, negative = inhibition, hits mostly inhibitors; 4.4% of 390,000 active; further: potency means the concentration at half of the fitted maximal effect; on the % scale 0 is the no-effect control and ±100 the full control effect; nearly all actives have a fitted effect of over 50% in size
USP1 UbRho: Inhibitors of USP1/UAF1: Hit Validation in Primary Assay. shares compounds with VDR inh. AID 540327, 2011. Ub-Rhodamine cleavage, fluorescence kinetic read. 50% of 50 active. Potency, µM (doses to about 114 µM), inactives show at the highest dose activity change, negative = inhibition, hits mostly inhibitors
VDR inh confirm: qHTS for Inhibitors of the vitamin D receptor (VDR): Hit Validation in Primary Screen. AID 602199, 2012. Potency, µM, most hits filed as inhibitors. 89% of 840 active. shares compounds with VDR inh. VDR-coactivator inhibition assay, qHTS confirmation; further: potency means the concentration at half of the fitted maximal effect
VDR FP: qHTS for Inhibitors of the vitamin D receptor (VDR): Hit Validation using a Fluorescein Assay. Potency, µM (titrated, usually from 57.1 µM), for the others: top-dose activity change, negative = inhibition, actives largely listed as inhibitors. shares compounds with VDR inh. 48% of 840 active. VDR-coactivator binding, fluorescein fluorescence polarization; further: potency means the concentration at half of the fitted maximal effect
VDR bla reporter: qHTS for Inhibitors of the vitamin D receptor (VDR): Hit Validation using a Beta-Lactamase Assay | Potency, µM (titrated, usually from 46.1 µM), for the others: at the highest dose activity change, negative = inhibition, usual class: inhibitors | 23% of 840 active | VDR beta-lactamase reporter cells, FRET ratio; cells co-treated with VDR agonist LG190178 | shares compounds with VDR inh; further: potency means the concentration at half of the fitted maximal effect; on the % scale 0 is the no-effect control and ±100 the full control effect
VDR viability: qHTS for Inhibitors of the vitamin D receptor (VDR): Hit Validation using a Cytotoxicity Assay | 18% of 840 active | cytotoxicity counter-screen, cell viability, qHTS | shares compounds with VDR inh | Potency, µM (top dose mostly 48.3 µM), for inactives: top-dose activity change, negative = cytotoxicity, usual class: cytotoxic;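 further: potency means the concentration at half of the fitted maximal effect; plate controls were DMSO for no effect and high-concentration cycloheximide for full effect; nearly all actives have a fitted effect of over 75% in size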
* = called active by the depositor; ? = inconclusive; / = no result given; [ ] = dose if it differs, or a comment. The call rests on the fitted dose curve; in most records, active means well fitted curve in the direction sought with a large enough effect; inconclusive means small, poorly fitted or top-dose-only effect, or another doubt; inactive means no such curve, though single readings can be large; an effect the other way counts as inactive or inconclusive.

SMILES | VDR inh | L3MBTL1 inh | PLK1 PBD inh | HP1b chromo inh | BAZ2B block | JMJD2A Tudor inh | VDR inh confirm | VDR FP | VDR bla reporter | VDR viability | others
CC(C)(Sc1ccc(CCN(CCCCC2CCCCC2)C(=O)NC2CCCCC2)cc1)C(=O)O | 40µM* | 0% | 21µM* | 14% | 79µM* | 79µM* | / | / | / | / | USP1 UbRho=33µM*
O=C(c1ccc(Cl)cc1)C(CN1CCCCC1)c1ccccc1 (stereo not drawn) | 20µM* | / | ? | 39%[57 µM] | 51% | -21% | ? | 22µM* | 13µM* | 18µM*
O=C(Nc1cc(S(=O)(=O)N2CCOCC2)ccc1N1CCCCC1)c1ccc(Cl)cc1 | ? | -7% | 5.3µM* | ? | -9% | -36% | 9.5* | ? | 2% | 22%
Nc1cc(S(=O)(=O)N2CCOCC2)ccc1N1CCCCC1 | 25µM* | -5% | 3µM* | ? | / | ? | 6* | ? | 30% | 6%
COc1cc(CN2CCN(CC#Cc3ccccc3)CC2CCO)cc(OC)c1 (stereo not drawn) | 11% | -6% | -4% | 19% | -37% | -27% | / | / | / | /
Ic1ccc(N2CCN(Cc3c[nH]c4ncccc34)CC2)cc1 | ? | -3% | -13% | 3% | 50µM* | 89µM* | / | / | / | / | USP1 UbRho=?
CCn1c2ccccc2c2nc3cc(S(=O)(=O)N4CCOCC4)ccc3nc21 | 28µM* | 14% | 0.67µM* | ? | 1% | -9%[57.1 µM] | 6* | ? | 10% | ?
CC(C)CN1CCc2nc(N3CCN(C)CC3)ncc2C1 | 7% | / | / | 43% | ? | -30% | / | / | / | /
CCc1ccc(NC(=O)c2ccc3c(=O)n4nc(Nc5ccccc5C)sc4nc3c2)cc1 | 10% | / | / | 12% | -10% | -10% | / | / | / | /
O=C(/C=C\c1ccccc1OC(=O)c1ccccc1F)c1cc2ccccc2o1 | 14µM* | -17% | -16% | -13% | -31% | -36% | ? | 3.5µM* | ? | ?
Cc1nnc(Sc2cc(NCCCO)c([N+](=O)[O-])c3nonc23)s1 | 45µM* | -20% | 5.3µM* | 13µM* | -25% | 28µM* | 13* | 11µM* | ? | ?
COc1ccc(C(=O)NCC2(N3CCN(C)CC3)CCCCC2)cc1 | 8% | / | / | 37% | 2% | 4% | / | / | / | /
